Assay [1] is described as follows: polyglutamine-triggered caspase-3 activation inhibitors, cell-based (AID 1583). The following applies: polyglutamine-induced caspase-3 activation, cell assay; stronger effect = higher value;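 tested at 10 µM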.
Assay [2] can be described thus: suppressors of polyQ aggregation in yeast, 75Q-TubU reporter (AID 1593). The following applies: Yeast 75Q polyglutamine aggregation reporter.
The nature of assay [3]: rescue of polyQ-huntingtin neuronal dysfunction in worms, whole organism, C. elegans mechanosensory neurons, N-terminal huntingtin (AID 1599). The settings on record: touch response, stronger effect = higher value.
Assay [4] in a line: inhibitors of mitochondrial cytochrome c release, biochemical, purified mitochondria (AID 1603).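 Note: mouse liver mitochondria challenged with calcium chloride; signal normalized to the plate average as 100%.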 The settings on record: stronger effect = lower value.
The nature of assay [5]: inhibitors of polyQ protein aggregation (AID 1604). The settings on record: polyglutamine-induced protein aggregation inhibition assay; stronger effect = higher value; tested at 2.5 µM.
Assay [6] has as its target ATP-dependent translocase ABCB1 (Homo sapiens) (UniProt P08183). In words: MDR1 (ABCB1) efflux transporter inhibition, cell-based (AID 377). The following applies: MDR1-expressing cells, fluorescent substrate accumulation slope; stronger effect = higher value; concentration not given here.

Results filed as inconclusive are left out. For some of these results: Measured potencies and affinities stand elsewhere. The source made the active and inactive calls. Cut-off read from the data, not from the text of the source: active = fluorescence slope change above about 50%; inconclusive = mostly about 31% to 49%; inactive = weaker than that.

Sequence of ATP-dependent translocase ABCB1 (Homo sapiens) (P08183 whole entry, looked up): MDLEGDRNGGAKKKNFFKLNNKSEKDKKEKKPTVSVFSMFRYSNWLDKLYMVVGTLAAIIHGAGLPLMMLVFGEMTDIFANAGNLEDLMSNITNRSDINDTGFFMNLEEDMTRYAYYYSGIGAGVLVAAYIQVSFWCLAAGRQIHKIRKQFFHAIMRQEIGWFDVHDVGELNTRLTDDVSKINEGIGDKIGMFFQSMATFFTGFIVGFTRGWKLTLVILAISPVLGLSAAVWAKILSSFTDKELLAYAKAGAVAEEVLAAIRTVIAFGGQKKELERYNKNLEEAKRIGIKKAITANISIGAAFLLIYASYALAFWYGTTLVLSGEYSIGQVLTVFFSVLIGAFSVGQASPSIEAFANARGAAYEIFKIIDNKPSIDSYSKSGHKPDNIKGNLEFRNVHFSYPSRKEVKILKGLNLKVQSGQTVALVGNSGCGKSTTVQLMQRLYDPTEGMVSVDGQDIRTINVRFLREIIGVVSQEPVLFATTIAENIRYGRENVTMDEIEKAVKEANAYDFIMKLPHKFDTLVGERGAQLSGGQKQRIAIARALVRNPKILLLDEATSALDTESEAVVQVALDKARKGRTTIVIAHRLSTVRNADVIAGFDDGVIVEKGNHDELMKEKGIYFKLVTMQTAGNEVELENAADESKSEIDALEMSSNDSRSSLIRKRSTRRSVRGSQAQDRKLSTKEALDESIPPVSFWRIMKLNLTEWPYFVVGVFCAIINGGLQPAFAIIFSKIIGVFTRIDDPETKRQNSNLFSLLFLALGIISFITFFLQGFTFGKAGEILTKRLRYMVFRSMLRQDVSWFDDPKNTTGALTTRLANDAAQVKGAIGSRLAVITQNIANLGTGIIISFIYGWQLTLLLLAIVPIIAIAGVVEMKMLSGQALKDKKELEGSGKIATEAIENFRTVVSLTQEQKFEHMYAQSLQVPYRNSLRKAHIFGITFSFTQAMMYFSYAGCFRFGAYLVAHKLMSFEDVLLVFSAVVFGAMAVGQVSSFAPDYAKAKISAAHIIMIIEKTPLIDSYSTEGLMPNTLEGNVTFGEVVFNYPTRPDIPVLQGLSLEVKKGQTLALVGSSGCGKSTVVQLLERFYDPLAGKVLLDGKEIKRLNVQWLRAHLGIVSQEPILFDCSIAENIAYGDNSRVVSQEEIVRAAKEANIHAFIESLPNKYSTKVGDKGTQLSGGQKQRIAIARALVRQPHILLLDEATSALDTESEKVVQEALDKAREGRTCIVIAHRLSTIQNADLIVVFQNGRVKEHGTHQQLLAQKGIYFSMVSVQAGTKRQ

By inhibition is commonly meant the relative decrease from the control value, in per cent. As for `CCN(CC)C(=O)c1cccc(C)c1`, the inhibition in assay [1] is 9.84%. For the same molecule, the score in assay [2] came out at 1.21. The rescue above control in assay [3] is -4.11. Besides, the cytochrome c release ratio in assay [4] is 1.07. The inhibition of aggregation in assay [5] was determined as 28.8%.
Consider `C[N+](C)(C)CCCCCC[N+](C)(C)C`, for which, in assay [1], the inhibition came to 1.59%. The molecule further gave a score in assay [2] of 1.14. The rescue above control in assay [3] is -10.3. Besides, in assay [4], the cytochrome c release ratio stood at 0.92. In assay [5], the inhibition of aggregation stood at 72.2%.
As for `CC(=O)N(O)CCCCCNC(=O)CCC(=O)N(O)CCCCCNC(=O)CCC(=O)N(O)CCCCCN`, the inhibition in assay [1] is -1.64%. The molecule also returned a score in assay [2] of 0.93. The molecule also came in with a rescue above control in assay [3] of -3.69. In addition, in assay [4], the cytochrome c release ratio was determined as 0.93. In addition, the inhibition of aggregation in assay [5] turned out to be 63.2%.
Take `OC[C@H]1O[C@@H](O[C@@H]2[C@@H](CO)O[C@](O)(CO)[C@H]2O)[C@H](O)[C@@H](O)[C@H]1O`: the inhibition in assay [1] is -7.91%. In assay [2], this molecule showed a score of 1.23. The molecule also gave a rescue above control in assay [3] of -9.67. Moreover, in assay [4], the cytochrome c release ratio was 1.19. The inhibition of aggregation in assay [5] was 51.2%.
In the same order, the values of `O=C(OCc1ccccc1)c1ccccc1` are 4.26%, 0.45, 0.5, 1.04 and 74%.
Turning to `COc1ccc(NS(=O)(=O)c2ccc(N)cc2)nn1`, the fluorescence slope change in assay [6] is -40.8% (inactive). The inhibition in assay [1] amounted to 24%. Besides, the score in assay [2] came out at 1.56. The molecule further had a rescue above control in assay [3] of 12.3. In addition, the cytochrome c release ratio in assay [4] stood at 0.95. In assay [5], the inhibition of aggregation is -3.03%.
In the case of `CN(C)CCOC(=O)COc1ccc(Cl)cc1`, the fluorescence slope change in assay [6] is -15.2% (inactive). The inhibition in assay [1] worked out at 6.84%. Also, the score in assay [2] came out at 1.08. Besides, the rescue above control in assay [3] is -6.72. Besides, the cytochrome c release ratio in assay [4] was 0.96. Further, the inhibition of aggregation in assay [5] was found to be 83.1%.
As for `CCCN(CCC)C(=O)C(CCC(=O)O)NC(=O)c1ccccc1` (centres undefined), the inhibition in assay [1] amounted to 14.9%. Also, the score in assay [2] stood at 1.14. This molecule also came in with a rescue above control in assay [3] of -3.65. In assay [4], the cytochrome c release ratio was found to be 1.15. Moreover, the inhibition of aggregation in assay [5] stood at 68.3%.
In the same order, the values of `CCCCOc1ccc(C(=O)CCN2CCCCC2)cc1` are -5.19%, 1.14, 14.1, 0.48 and 80.3%.
Turning to `C/C=C(/C(=C/C)c1ccc(O)cc1)c1ccc(O)cc1`, the fluorescence slope change in assay [6] is 10.7% (inactive). Moreover, in assay [1], the inhibition was 31.3%. This molecule also displayed a score in assay [2] of 0.33. In assay [3], this molecule came in with a rescue above control of -4.61. Further, in assay [4], the cytochrome c release ratio was determined as 4.08. For the same molecule, in assay [5], the inhibition of aggregation is 63.2%.
With `CC1=C(C(=O)O)N2C(=O)[C@@H](NC(=O)[C@H](N)c3ccc(O)cc3)[C@H]2SC1`, in assay [1], the inhibition is -20.4%. The score in assay [2] was 1.38. Further, the rescue above control in assay [3] amounted to 2.74. Besides, the cytochrome c release ratio in assay [4] is 0.96. In assay [5], the inhibition of aggregation amounted to 74.6%.
As to `CN(C)[C@@H]1C(=O)C(C(N)=O)=C(O)[C@@]2(O)C(=O)C3=C(O)c4c(O)ccc(Cl)c4[C@@H](O)[C@H]3C[C@@H]12`, in assay [6], the fluorescence slope change is 2.1% (inactive). In addition, the inhibition in assay [1] was 13.2%. Besides, the score in assay [2] was found to be 0.8. Besides, the rescue above control in assay [3] amounted to 0. For the same molecule, the cytochrome c release ratio in assay [4] stood at 2.6. For the same molecule, the inhibition of aggregation in assay [5] turned out to be 27.8%.
Regarding `Cc1ccc(C(=O)c2ccc(CC(=O)O)n2C)cc1`, the fluorescence slope change in assay [6] is 69.6% (active). In assay [1], the inhibition amounted to 3.78%. This molecule returned a score in assay [2] of 1.04. Further, the rescue above control in assay [3] is -3.75. For the same molecule, in assay [4], the cytochrome c release ratio amounted to 1.04. For the same molecule, the inhibition of aggregation in assay [5] came to 23.8%.
With `CC(=O)NO`, the fluorescence slope change in assay [6] is 25.2% (inactive). The inhibition in assay [1] stood at 31.8%. Also, in assay [2], the score is 1.13. The rescue above control in assay [3] was -5.59. The cytochrome c release ratio in assay [4] was determined as 0.77. Besides, the inhibition of aggregation in assay [5] amounted to 58.3%.
On to `CCOc1ccc(NC(C)=O)cc1`, for which the fluorescence slope change in assay [6] was 5.5% (inactive). The inhibition in assay [1] is -10.9%. This molecule registered a score in assay [2] of 0.84. In assay [3], this molecule yielded a rescue above control of -2.44. Moreover, the cytochrome c release ratio in assay [4] is 0.87. The inhibition of aggregation in assay [5] was -59.3%.
Regarding `COc1ccccc1OCC(O)CO` (centres undefined), the fluorescence slope change in assay [6] was 12.6% (inactive). In assay [1], the inhibition is -27.7%. Besides, the score in assay [2] turned out to be 0.87. This molecule also registered a rescue above control in assay [3] of -10.8. Besides, in assay [4], the cytochrome c release ratio was determined as 1.15. Besides, the inhibition of aggregation in assay [5] was found to be 58.9%.
Turning to `c1ccc(CN(CC2=NCCN2)c2ccccc2)cc1`, the fluorescence slope change in assay [6] was 118% (active). For the same molecule, the inhibition in assay [1] came out at 9.99%. Moreover, in assay [2], the score amounted to 1.33. In assay [3], the rescue above control is -13.1. In addition, in assay [4], the cytochrome c release ratio was 1.08. Also, in assay [5], the inhibition of aggregation worked out at 71.4%.

These data come from PubChem BioAssay.
